CYP2C9 act: CYP2C9 (human) activation; 1.4% of 96,000 active; recombinant CYP2C9, luciferin-H conversion, luminescence; stronger effect = higher value; factor 1 = untreated enzyme, 0 = blocked; P11712; activation factor at 5 µM;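 active = activation factor of 2 or more for CYP2C9 at a 5 µM dose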;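 also: 0 = sulfaphenazole-blocked wells and 1 = vehicle-only wells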
CYP2C9 inh: inhibitors of human CYP2C9 | inhibition, % at 5 µM | 20% of 96,000 active | P11712 | CYP2C9 Supersomes, luciferin-H conversion, luminescence;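 active = blocking of liver enzyme CYP2C9 beyond about 50% at 5 µM, limit read from the data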
CYP2C19 inh: inhibitors of human CYP2C19. CYP2C19 Supersomes, luciferin-H EGE luminescence, 30 min. inhibition, % at 5 µM. 21% of 96,000 active;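 active = CYP2C19 inhibition above a set limit at 5 µM in the primary screen, cut at about 50% in these data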;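 also: plate controls were negative control wells for no effect and 2.5 mM tranylcypromine positive control for full effect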
CYP2C19 activ: activators of human cytochrome P450 2C19 | activation factor at 5 µM | 96,000 tested, under 10 active | P33261 | recombinant CYP2C19, luciferin-H EGE luminescence; stronger effect = higher value; 0 = fully inhibited enzyme, 1 = untreated enzyme;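 active = activation factor of at least 2 at 5 µM in the primary screen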;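 also: 0 = wells with 2.5 mM tranylcypromine and 1 = vehicle-only wells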
Cav3 T inh: human Cav3.2 channel inhibition, primary screen. O95180. Cav3.2-expressing cells, Fluo-4 calcium fluorescence FDSS; stronger effect = lower value. B-score at 10 µM. 4% of 100,000 active. AID 449739;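 active = single-dose well whose peak fluorescence ratio is a statistical outlier from its plate by either plate-standardised score or position-corrected B-score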
Starred values were filed as active, the others as inactive; . = not tested or not shown. The list is not random: actives were taken first. Their share in the collection is about 27%.

SMILES	CYP2C9 act	CYP2C9 inh	CYP2C19 inh	CYP2C19 activ	Cav3 T inh
O=C(CCC1COc2ccccc2O1)NCC1COc2ccccc2O1 (stereo not given)	.	.	.	.	-9.6*
COc1cccc(NC(=O)CN2CCN(c3ccc(F)cc3)CC2)c1	0.7	33	15	0.8	.
COc1cc2c(C(=O)NCc3ccccn3)cn(CC(C)C)c(=O)c2cc1OC	0.9	6	6	0.9	-1.1
COc1cc(CNC2CCCC2)cc(Cl)c1OCc1ccc(F)cc1	0.7	31	95*	0	-1.9
O=c1nc(N2CCOCC2)ccn1-c1nc(-c2ccccc2)oc1-c1ccccc1	0.5	55*	-5	1.1	-0.31
Cc1nn2c(-c3ccc(Cl)cc3)nnc2s1	0.9	6	56*	0.4	-0.22
Cc1onc(-c2ccccc2)c1C(=O)Nc1sc2c(c1C#N)CCC(C)C2 (stereo not given)	0.1	92*	21	0.8	-1
CCN(CC)c1ccc(/C=c2\sc3nnc(-c4ccccc4Cl)n3c2=O)cc1	0.8	19	6	0.9	-4.7*
Cc1ccc(-c2cc(C(F)F)n3ncc(C(=O)N4CCN(c5ccccn5)CC4)c3n2)cc1	0.4	57*	46	0.5	-5.3*
C#CCOCCOCCOCCNc1nc(N2CCOCC2)nc(N2CCN(C(=O)[C@H](CCC(=O)O)n3cc(C(N)Cc4ccc(O)cc4)nn3)CC2)n1 (stereo not given in full)	.	.	.	.	1.2
Cc1nnc2sc(-c3ccncc3)nn12	1	-1	13	0.9	-0.084
O=S(=O)(/C=C/c1ccccc1)Nc1ccc(N2CCOCC2)cc1	0.2	83*	94*	0.1	-1
O=C(NC(=S)Nc1ccc2oc(-c3cccnc3)nc2c1)c1cccc(Cl)c1	0.8	16	21	0.8	.
Cc1cc(C)cc(NC(=O)CN2CCc3ccccc3C2)c1	0.8	25	48	0.5	-3
CCC1CCCCN1C(=O)C1CC(c2cc(Cl)c(OC)cc2OC)=NO1 (stereo not given)	1.9	-94	72*	0.3	-1
CC(=O)CN1Cc2ccccc2/C1=N\C(=O)Nc1ccccc1	0.5	48	58*	0.4	0.22
CCOC(=O)N1CCN(C(=O)c2cc3sccc3n2C)CC1	1.2	-17	86*	0.1	0.059
CC1(C)CC(=O)C=C(Nc2ccccc2F)C1	0.8	17	49	0.5	-0.91
CCOC(=O)C(C(C)=O)c1c(Br)c(O)c(O)c2c(C(=O)c3ccc(C)cc3)coc12 (stereo not given)	0	98*	32	0.7	-2.3
COc1cc2c(cc1OC)C(c1ccc(-c3cc(Cl)ccc3Cl)o1)=NCC2	0.1	89*	73*	0.3	-0.33
CCOC(=O)c1ccc(N2C(=O)c3n[nH]c(C)c3C2c2cccnc2)cc1 (stereo not given)	0.3	68*	30	0.7	0.66
CC(=O)Nc1ccc(S(=O)(=O)Nc2cccc(C(=O)NC(C)(C)C)c2)cc1	0.7	35	8	0.9	0.047
CCCCC1(O)CC(C(F)(F)F)=NN1C(=O)COc1ccccc1 (stereo not given)	.	.	.	.	-4.2
O=C(c1ccc2snnc2c1)N1CCN(c2ccccn2)CC1	0.9	9	71*	0.3	0.61
CC(C)(C)NC(NC(=O)Cc1ccccc1)C(Cl)(Cl)Cl (stereo not given)	0.9	5	70*	0.3	-1.2
SMILES	CYP2C9 act	CYP2C9 inh	CYP2C19 inh	CYP2C19 activ	Cav3 T inh
Cc1cc(Nc2ccc(Br)c(C)c2)n2nc(C)nc2n1	1.1	-6	-6	1.1	-0.28
O=C(N1CCOCC1)C(F)(F)C(F)(F)C(F)(F)C(F)(F)C(=O)N1CCOCC1	1.1	-5	1	1	-0.47
COc1ccccc1CNc1ccc(C(=O)O)cc1	1.1	-6	-4	1	-0.0017
COc1cc(OC)cc(-n2nnnc2SCC(=O)NCc2ccc3c(c2)OCO3)c1	1.5	-47	53*	0.5	0.8
Cc1ccc(S(=O)(=O)c2c(C)nn(C(C)(C)C)c2OC(=O)c2cccs2)cc1	0.1	90*	94*	0.1	.
CC(C)(C)c1cc(Cc2ccccc2)[nH]n1	0.7	31	82*	0.2	0.075
CC1(C)Cc2c(c(N3CCOCC3)nc3sc4c(NCc5ccccc5)nnnc4c23)CS1	0	98*	57*	0.4	-0.25
CCc1ccc(-c2nc(CSCC(=O)NCCCN3CCCC3=O)c(C)o2)cc1	0.1	88*	14	0.9	0.65
COCCNCC#CCOc1ccc(OC)cc1	1	-2	5	0.9	0.018
O=C(NCCNS(=O)(=O)c1ccccc1)c1cc(OCC(F)(F)F)ccc1OCC(F)(F)F	0.9	6	25	0.8	0.14
Cc1cccc(N2CCN(C(=O)c3cccc(N4C(=O)C5CC=CC(C)C5C4=O)c3)CC2)c1C (stereo not given)	0.4	59*	28	0.7	-3.9
CCCCc1ccc(NC(=O)CSCc2cc(=O)[nH][nH]2)cc1	0.8	16	23	0.8	-0.71
COc1ccc(C(=S)N2CCN(C)CC2)cc1	1	-3	2	1	-0.56
Cc1nn(Cc2ccc([N+](=O)[O-])cc2)c(=O)n1-c1c(F)cccc1F	1	5	59*	0.4	.
CCOc1ccc(N/C=C/C(=O)c2ccc(OC)cc2)c([N+](=O)[O-])c1	3*	-200	26	0.7	-2.4
CCOC(=O)c1c(NC(=O)c2cccs2)sc2c1CCC2	0.8	23	20	0.8	-1.3
O=S(=O)(Nc1cccnc1)c1cccs1	0.9	8	-2	1	0.48
C=CCN=c1sc(C(=O)OC)cc(=O)n1CC=C	0.8	18	52*	0.5	-1.4
O=C1Cn2c(nc3ccccc32)N1c1cccc(C(F)(F)F)c1	0.7	31	59*	0.4	0.25
Cc1c(NC(=O)C(C)Sc2n[nH]c(N)n2)c(=O)n(-c2ccccc2)n1C (stereo not given)	1.1	-12	-6	1.1	0.16
COc1ccc(CCNC(=O)CCNS(=O)(=O)c2cccc3nonc23)cc1OC	0.8	18	72*	0.3	0.36
Cc1cc(NC(=O)c2ccoc2C)no1	.	.	.	.	-0.51
CC(C)(C)c1ccc(COn2c(=O)c(-c3ccco3)[n+]([O-])c3ccccc32)cc1	1.1	-8	6	0.9	0.021
COc1ccc(/C=C2\CN(Cc3ccccc3)C/C(=C\c3ccc(OC)cc3OC)C2=O)c(OC)c1	0.8	18	20	0.8	.
COC(=O)c1sc(=S)sc1C(=O)OC	0.8	24	52*	0.5	1
SMILES	CYP2C9 act	CYP2C9 inh	CYP2C19 inh	CYP2C19 activ	Cav3 T inh
C=CCn1c(=S)[nH]c2ccc(Br)cc2c1=O	0.6	38	62*	0.4	0.76
COc1ccc(C2CC(C(F)(F)F)n3nc(C(=O)O)c(Cl)c3N2)cc1OC (stereo not given)	1	2	-9	1.1	0.15
CCOc1ccc(Cc2nnc(SCC(N)=O)n2C)cc1	0.9	13	4	1	0.023
COc1ccc(CCNC(=O)c2nnc(Cc3ccc(Cl)cc3)o2)cc1OC	0.5	46	15	0.9	-3.6*
Fc1cccc(Cn2ccc(-c3ccc4c(c3)OCO4)n2)c1	0.1	86*	95*	0.1	-2.6
COc1ccc(C(=O)OCn2nnc3ccccc3c2=O)cc1OC	0.9	6	-1	1	0.53

Screening data deposited in PubChem by several laboratories.
